Source: PubChem BioAssay
BRCA1 expr act: qHTS Assay to Identify Small Molecule Activators of BRCA1 Expression. MCF7-BRCA1-FFLuc reporter, luminescence, 48 h; response scale: scaled: vehicle 0%, 10 µM genistein 100%. Potency, µM (titrated, usually from 46.1 µM), for inactives: at the highest dose activation, actives largely listed as activators. actives 1.1% (n = 380,000). AID 624202, 2012; further: potency means the concentration at half of the fitted maximal effect; nearly all actives have a fitted effect of over 80% in size
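MCF7-BRCA1-FFLuc cells, 2000/well in phenol-red-free MEM, attached 2 h then treated 48 h at 37 C. Luciferase luminescence read 15 min after reagent; normalized to genistein maximum activation (10microM) and DMSO, concentration-response fitted.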
RXFP1 ag: qHTS Assay for Agonists of the Relaxin Receptor RXFP1 | AID 2676, 2010 | actives 0.3% (n = 370,000) | Potency, µM (titrated, usually from 57.5 µM), for the others: top-dose activation, most hits filed as activators | HEK293T-RXFP1 cAMP TR-FRET, 30 min; response scale: percent of porcine relaxin response, buffer zero; further: potency means the concentration at half of the fitted maximal effect; on the % scale 0 is the no-effect control and ±100 the full control effect; nearly all actives have a fitted effect of over 60% in size
Target sequence (Q9HBX9 whole entry, looked up): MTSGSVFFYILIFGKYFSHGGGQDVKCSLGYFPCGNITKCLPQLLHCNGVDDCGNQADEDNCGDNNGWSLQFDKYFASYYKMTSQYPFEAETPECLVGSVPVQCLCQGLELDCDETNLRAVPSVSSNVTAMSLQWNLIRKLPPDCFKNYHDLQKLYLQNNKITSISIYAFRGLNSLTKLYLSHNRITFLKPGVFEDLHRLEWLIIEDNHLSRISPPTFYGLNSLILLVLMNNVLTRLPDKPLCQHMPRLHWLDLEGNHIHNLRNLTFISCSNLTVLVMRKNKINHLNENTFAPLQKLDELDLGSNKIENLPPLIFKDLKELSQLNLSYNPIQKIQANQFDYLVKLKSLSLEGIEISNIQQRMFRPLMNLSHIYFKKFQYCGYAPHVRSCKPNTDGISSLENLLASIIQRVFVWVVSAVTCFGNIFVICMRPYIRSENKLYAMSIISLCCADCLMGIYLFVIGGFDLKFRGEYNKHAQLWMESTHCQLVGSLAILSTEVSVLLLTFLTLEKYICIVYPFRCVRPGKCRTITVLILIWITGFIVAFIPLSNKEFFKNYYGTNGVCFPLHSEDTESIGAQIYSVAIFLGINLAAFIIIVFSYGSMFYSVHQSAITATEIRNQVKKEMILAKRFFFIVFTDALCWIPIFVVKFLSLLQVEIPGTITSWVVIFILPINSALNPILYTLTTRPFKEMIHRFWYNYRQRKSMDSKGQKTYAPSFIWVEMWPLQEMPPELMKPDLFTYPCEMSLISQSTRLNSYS
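HEK293 cells stably expressing RXFP1, treated 30 min at 37C with compounds plus PDE4 inhibitor Ro 20174; cAMP measured by HTRF TR-FRET. Normalized to buffer and 29 nM porcine relaxin; EC50 by Hill fit.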
IL-2 act: qHTS of IL-2 Activators | IL-2 activation reporter assay, cell-based qHTS; stimulated with anti-CD3/CD4/CD28 beads; in transgenic mouse T cells | activation, % (series mostly up to about 46 µM) | actives 0.065% (n = 360,000); in the data active means activation above about 50%; inconclusive means mostly about 30% to 49%; further: 0% is about no effect
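Unstimulated transgenic mouse T cells; 60-min compound exposure; bead-based TCR/CD4/CD28 stimulation; 18 h culture, 37 degrees C; dual fluorescence (EGFP, DsRed) plate cytometry.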
NPSR antag: qHTS Assay for Antagonists of the Neuropeptide S Receptor: cAMP Signal Transduction. Q6W5P4. CHO-NPSR cells, cAMP TR-FRET, antagonist mode. Potency, µM (top dose mostly 38.3 µM), for the others: top-dose activity change, negative = inhibition, hits mostly inhibitors. actives 1% (n = 220,000). AID 1461, 2008; further: potency means the concentration at half of the fitted maximal effect; on the % scale 0 is the no-effect control and ±100 the full control effect; nearly all actives have a fitted effect of over 50% in size
RXFP1 antag: qHTS Assay for Antagonists of the Relaxin Receptor RXFP1; Relaxin receptor 1 (Homo sapiens), Q9HBX9; HEK293-RXFP1, relaxin-stimulated cAMP HTRF, 30 min; hits give low values; activity change, negative = inhibition, % at 57.5 µM; actives 0.59% (n = 350,000); AID 1259400, 2018;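 active means activity change of -60% or lower, but not beyond a set lower limit; inconclusive means change between -60% and -40%, or beyond the set limit; inactive means change above -40%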; further: on the % scale 0 is the no-effect control and ±100 the full control effect
Giardia killer: Small Molecules that selectively kill Giardia lamblia: qHTS; Giardia lamblia trophozoite viability; activity change, % at 7.66 µM, hits read low; actives 0.15% (n = 340,000); in the data active means activity change below about -80%; inconclusive means between about -30% and that limit;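 further: parasites exposed to compound for two days anaerobically before the ATP read; on the % scale 0 is the no-effect control and ±100 the full control effect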
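Killing of trophozoites was scored by loss of ATP luminescence after a 48 hrs anaerobic exposure to compounds at 37 deg C, using 100 cells per well.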
Starred values were filed as active, the others as inactive; [ ] = another dose, or the depositor's remark. In the library only some 1.9% were active in any assay of this set; here they are far more common. Unless noted, the call rests on the fitted dose curve; in most records, active means well fitted curve in the direction sought with a large enough effect; inconclusive means small, poorly fitted or top-dose-only effect, or another doubt; inactive means no such curve, though single readings can be large; an effect the other way counts as inactive or inconclusive.

Results for Cc1ccc(C(C)C)c(OCC(O)CN2CCN(c3ccccc3F)CC2)c1 (stereo not given) ?
RXFP1 ag: -0.1%; RXFP1 antag: -23.0

What do the screens show for `CCN1CCN(Cc2c(O)ccc3c2O/C(=C\C=C\c2ccccc2)C3=O)CC1`?
BRCA1 expr act: -55.8%; RXFP1 ag: 1.6%; IL-2 act: -1.1; NPSR antag: 3.98µM*; RXFP1 antag: -1.6; Giardia killer: 3.2

Results for O=C1C=C(c2ccccc2)C(=O)N1Nc1ccccc1 ?
BRCA1 expr act: -60.3%; RXFP1 ag: 0.6%; IL-2 act: 12.1; NPSR antag: 12.6µM*; RXFP1 antag: -108.5*; Giardia killer: 5.3

Results for CCOc1ccc(S(=O)(=O)NCc2cccn2Cc2cccc(C)c2)cc1 ?
BRCA1 expr act: -3.9%; RXFP1 ag: 0.5%

How did O=c1cc(N2CCCCC2)c(-c2ccccc2)nn1Cc1c(Cl)cccc1Cl do in these assays?
BRCA1 expr act: -82.3%; RXFP1 ag: -0.4%; IL-2 act: -3.4; NPSR antag: 10µM*; RXFP1 antag: inconclusive; Giardia killer: 15.5

Results for Cc1ccccc1NC(=O)Nc1ccc2c(c1)OCO2 ?
BRCA1 expr act: 5.62µM*; RXFP1 ag: -2.6%; IL-2 act: -3.1; RXFP1 antag: -27.4; Giardia killer: -0.3

How did CCc1nc(N)nc(N)c1-c1ccc(N(C)Cc2ccccc2)c([N+](=O)[O-])c1 do in these assays?
BRCA1 expr act: -81.9%; IL-2 act: -6.9; RXFP1 antag: -103.4*; Giardia killer: -16.0

How did c1ccc(CNn2nnc3ccccc32)cc1 do in these assays?
BRCA1 expr act: 5.01µM*; IL-2 act: 0.4

How did COc1ccccc1NC(=O)c1sc(NC(=O)c2ccco2)c(C#N)c1C do in these assays?
BRCA1 expr act: -1.7%; RXFP1 ag: 7.9%; IL-2 act: 1.7; NPSR antag: -1.0%[46.1 µM]; RXFP1 antag: 26.2; Giardia killer: -4.6

Results for c1ccc(CN2CCN(c3nc(NCc4ccco4)c4ccccc4n3)CC2)cc1 ?
BRCA1 expr act: -76.1%; RXFP1 ag: -2.5%; IL-2 act: -0.4; NPSR antag: 10µM*; RXFP1 antag: -26.3; Giardia killer: -16.8

Results for CCc1ccc(CNC(=O)CCSCc2ccccc2F)cc1 ?
RXFP1 ag: -1.0%; RXFP1 antag: 0.4

What do the screens show for `Cc1cc(C)cc(N(C(=O)c2snc(C(N)=O)c2N)C(C(=O)NCC2CCCO2)c2ccc(C)o2)c1` (stereo not given)?
BRCA1 expr act: -30.9%; RXFP1 ag: 0.4%; IL-2 act: -1.0; RXFP1 antag: -60.6*; Giardia killer: -0.6

Results for O=C(NCc1ccccc1)[C@]1(C(F)(F)F)C[C@H](CCC2CCCCC2)CCCO1 ?
Giardia killer: -14.4

What do the screens show for `CC1CCN(C(=O)c2ccc([N+](=O)[O-])o2)CC1`?
BRCA1 expr act: -29.7%; RXFP1 ag: -0.2%; IL-2 act: -0.4; RXFP1 antag: -9.7; Giardia killer: inconclusive

How did Cc1ccc2nc(SCC(=O)Nc3ccc4c(c3)OCCO4)[nH]c2c1 do in these assays?
BRCA1 expr act: 66.3%; RXFP1 ag: 0.9%; IL-2 act: -1.7; NPSR antag: -6.5%[46.1 µM]; RXFP1 antag: 3.7; Giardia killer: -17.9

What do the screens show for `Cc1nc(N2CCN(c3ccccn3)CC2)c2c(C)c(C(=O)Nc3ccc(F)cc3F)sc2n1`?
BRCA1 expr act: -41.7%; RXFP1 ag: -1.6%; IL-2 act: 5.7; NPSR antag: -48.1%; RXFP1 antag: 11.1; Giardia killer: 1.5

Results for CCCCOc1ccc(CSc2ncn[nH]2)cc1 ?
BRCA1 expr act: 7.08µM*; RXFP1 ag: 0.7%; IL-2 act: -2.5; NPSR antag: -13.5%[46.1 µM]; RXFP1 antag: 7.6; Giardia killer: 3.5

Results for NC(=O)c1c(NC(=O)c2ccc([N+](=O)[O-])o2)sc2c1CCCC2 ?
BRCA1 expr act: -75.5%; RXFP1 ag: 3.9%; IL-2 act: 1.0; RXFP1 antag: 8.7; Giardia killer: -91.3*

Results for Cc1cc(C)n2nc(-c3ccc(Cl)cc3)cc2n1 ?
BRCA1 expr act: 12.5%; RXFP1 ag: 1.6%; IL-2 act: 1.1; RXFP1 antag: 2.0; Giardia killer: -18.0

What do the screens show for `O=C(CSc1nnc(-c2ccc(O)cc2)o1)N1CCOCC1`?
BRCA1 expr act: 83.0%; RXFP1 ag: 0.2%; IL-2 act: -1.5; NPSR antag: -8.5%[46.1 µM]; RXFP1 antag: -6.2; Giardia killer: 1.2

What do the screens show for `COc1ccccc1CNC(=O)CN1N=C(c2ccccc2)CCC1=O`?
RXFP1 ag: 2.6%; RXFP1 antag: 11.2

Results for CCOc1ccc(-c2nonc2NC(=O)c2oc3cc(C)ccc3c2C)cc1 ?
RXFP1 ag: -3.0%; RXFP1 antag: -65.9*

How did COc1ccccc1CN1COc2ccc3c(oc(=O)c4ccccc43)c2C1 do in these assays?
RXFP1 ag: 17.8µM*; RXFP1 antag: -1.9

What do the screens show for `CCOc1ccc(NS(=O)(=O)c2ccc3c(c2)NC(=O)CCS3)cc1`?
RXFP1 ag: -2.0%; RXFP1 antag: -8.9

How did O=C(C[n+]1ccccc1Br)c1ccc(I)cc1 do in these assays?
BRCA1 expr act: 9.8%

How did Cc1nc2cc(NC(=O)NCc3ccco3)ccc2n1C do in these assays?
BRCA1 expr act: 11.2µM*; RXFP1 ag: 1.9%; IL-2 act: 1.4; NPSR antag: -2.6%[46.1 µM]; RXFP1 antag: 19.3; Giardia killer: 4.5

What do the screens show for `CC(C)Sc1nnc(NC(=O)c2ccc3c(c2)OCO3)s1`?
BRCA1 expr act: 2.51µM*; RXFP1 ag: 12.5%; IL-2 act: -0.5; RXFP1 antag: -22.5; Giardia killer: inconclusive

What do the screens show for `CSc1ccc(/C=C/c2nc3ccccc3n2S(=O)(=O)c2ccc(Br)cc2)cc1`?
BRCA1 expr act: -10.3%; RXFP1 ag: 13.3%

Results for O=C(COc1ccc(F)cc1)Nc1nc2c(s1)CCCC2 ?
BRCA1 expr act: 12.6µM*; RXFP1 ag: 1.2%; IL-2 act: -0.2; RXFP1 antag: -3.8; Giardia killer: -15.0
